Screening results deposited in PubChem by National Center for Advancing Translational Sciences (NCATS).
Giardia FBPA inh: qHTS Assay for Inhibitors of Fructose-1,6-bisphosphate Aldolase from Giardia Lamblia. Potency, µM (series often up to 59.6 µM), without a hit: top-dose activity, negative = inhibition, usual class: inhibitors. 0.71% of 290,000 active. purified Giardia FBPA. A8B2U2; further: potency means the concentration at half of the fitted maximal effect; on the % scale 0 is the no-effect control and ±100 the full control effect; nearly all actives have a fitted effect of over 55% in size
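Giardia FBPA (40 nM reagent) was preincubated 10 min at RT with compound (up to 57.5 uM final), then substrate plus GAPDH/TPI/NAD/arsenate coupling system with diaphorase/resazurin was added; resorufin fluorescence (525/598 nm) was read after 20 min.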
RE007 growth inh: qHTS Assay for Inhibitors of the HIV-1 protein Vpr. AID 651644, 2012. 0.21% of 360,000 active. Potency, µM (series often up to 92.2 µM), inactives show at the top dose activity change, negative = less growth, usual class: inhibitors. S. pombe RE007 Vpr strain, BacTiter-Glo ATP luminescence, 24 h; active means well fitted falling curve with a large enough effect; inconclusive means small, poorly fitted or top-dose-only effect; inactive means no such curve, though single readings can be large or run the other way; further: potency means the concentration at half of the fitted maximal effect; on the % scale 0 is the no-effect control and ±100 the full control effect; nearly all actives have a fitted effect of over 50% in size
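Fission yeast strain RE007, carrying one chromosomally integrated HIV-1 vpr copy, was seeded at OD 0.01 in PMG+AL medium with 23 nL pinned compound. After 24 h at 30 °C and 99% humidity, viability was read by BacTiter-Glo luminescence.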
Tb PYK inh: qHTS of Trypanosoma Brucei Inhibitors; pyruvate kinase (Trypanosoma brucei), Q57TT1; TbPYK enzyme, Kinase-Glo Plus ATP luminescence, 45 min; Potency, µM (doses to about 76.8 µM), for the others: at the highest dose activity, negative = inhibition, most hits filed as inhibitors; 0.12% of 410,000 active; AID 624173, 2012; further: potency means the concentration at half of the fitted maximal effect; on the % scale 0 is the no-effect control and ±100 the full control effect; nearly all actives have a fitted effect of over 50% in size
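Activity of T. brucei pyruvate kinase was followed by Kinase-Glo Plus luminescence after the enzyme reacted 45 min at room temperature with 130 uM ADP (final) and substrate. Test compounds were added before ADP at multiple concentrations.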
LmPK inh: qHTS Assay for Inhibitors of Leishmania Mexicana Pyruvate Kinase (LmPK). Q27686. purified LmPK, Kinase-Glo ATP luminescence, 1 h. Potency, µM (highest dose often 57.5 µM), inactives show at the top dose activity change, negative = inhibition, hits mostly inhibitors. 0.37% of 290,000 active. AID 1721, 2009; further: potency means the concentration at half of the fitted maximal effect; on the % scale 0 is the no-effect control and ±100 the full control effect
Target sequence (Q27686 whole entry, looked up): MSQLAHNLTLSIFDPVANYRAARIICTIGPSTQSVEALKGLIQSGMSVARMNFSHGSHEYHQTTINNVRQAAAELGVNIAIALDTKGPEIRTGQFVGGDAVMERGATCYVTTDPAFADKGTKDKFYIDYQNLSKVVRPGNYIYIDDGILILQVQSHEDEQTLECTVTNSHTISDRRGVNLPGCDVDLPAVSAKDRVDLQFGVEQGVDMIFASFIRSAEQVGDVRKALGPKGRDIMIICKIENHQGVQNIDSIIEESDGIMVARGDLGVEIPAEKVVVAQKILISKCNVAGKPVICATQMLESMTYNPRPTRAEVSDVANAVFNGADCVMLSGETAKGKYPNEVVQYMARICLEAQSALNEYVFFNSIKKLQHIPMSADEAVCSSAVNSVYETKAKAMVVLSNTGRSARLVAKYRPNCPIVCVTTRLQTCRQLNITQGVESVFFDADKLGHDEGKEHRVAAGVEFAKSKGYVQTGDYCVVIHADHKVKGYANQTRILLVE
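Purified LmPK (0.1 nM) converted ADP (0.1 mM) to ATP with PEP (0.5 mM) in imidazole buffer pH 7.2 with KCl and MgCl2, 1 h at room temperature. ATP was read by Kinase-Glo luminescence; data normalized to uninhibited and no-enzyme controls.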
LmPK confirm: Confirmation Assay for Inhibitors of Leishmania Mexicana Pyruvate Kinase (LmPK) | AID 2559, 2010 | 40% of 150 active | Potency, µM (titrated, usually from 57.5 µM), inactives show top-dose activity change, negative = inhibition, usual class: inhibitors | purified LmPK, Kinase-Glo ATP luminescence, 1 h | shares compounds with LmPK inh;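 active means compounds giving a full or partial concentration-response curve, as inhibitors or activators; inconclusive means weak, top-dose-only or unclear curve responses; inactive means no response at any tested dose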
* = called active by the depositor; ? = inconclusive; . = not tested or not shown; [ ] = dose if it differs, or a comment. Compounds with a hit are over-represented: about 0.95% of the library has one in this group of screens. Unless noted, the call rests on the fitted dose curve; in most records, active means well fitted curve in the direction sought with a large enough effect; inconclusive means small, poorly fitted or top-dose-only effect, or another doubt; inactive means no such curve, though single readings can be large; an effect the other way counts as inactive or inconclusive.

SMILES	Giardia FBPA inh	RE007 growth inh	Tb PYK inh	LmPK inh	others
COc1cccc(C=Nc2ccccc2C#N)c1O	6%	-12%	-14%	14µM*
CN(CC(=O)NCc1ccc(F)cc1)Cc1ccc(Br)cc1	-3%	-3%	4%	5%
C/C(=N\NC(=O)c1n[nH]c2c1CCC2)c1cccs1	-5%	3%	-5%	11µM*
CCn1c(NCc2ccc(N(C)C)cc2)nc2ccccc21	1%	-10%	-1%	-1%
Cc1[nH][nH]c(=O)c1C(c1c(C)[nH][nH]c1=O)c1cn(C)c2ccccc12	2.8µM*	-6%	-6%	-3%
O=C(Cn1sc2ccccc2c1=O)Nc1ccc(Br)cc1	.	50%	7.9µM*	.
Cc1cnccc1CN(C)Cc1cn(C)nc1-c1cccc(Cl)c1	0%	-32%	-9%	8%	LmPK confirm=0%
CN=c1scc(-c2ccco2)n1/N=C/c1ccc(O)c(O)c1	?	-13%	-14%	5.6µM*	LmPK confirm=?
Cc1ccc(/C=N/NC(=O)c2n[nH]c3c2CCCC3)cc1	3%	-13%	1%	5%
NS(=O)(=O)c1ccc(N=Nc2ccc(=O)[nH]c2O)cc1	5.6µM*	10%	-17%	16%
Nc1ccc2nc(-c3ccccc3)sc2c1	-11%	?	?	8.9µM*	LmPK confirm=16µM*
CCN1/C(=C/c2ccc3cccc(C)c3[n+]2CC)Sc2ccccc21	7%	?	-5%	-14%	LmPK confirm=-12%
c1ccc(-c2nc(-c3ccccn3)no2)cc1	-2%	?	?	3.5µM*	LmPK confirm=15µM*
O=C(/C=C/Nc1ccccc1Br)c1ccccn1	4%	-25%	?	5µM*	LmPK confirm=21µM*
Cc1cccc(C)c1NC(=O)CN(C)CC(=O)Nc1ccccc1Oc1ccccc1	-6%	-5%	-26%	-3%
COC(=O)C1=C(C(=O)OC)C2OC1c1cc3ccccc3cc12	.	35µM*	28µM*	.
CCOc1ccc(NC(=O)c2c(NCc3cccs3)sc3c2CCC(C)C3)cc1 (stereo not given)	.	.	-10%	.
COc1c(O)cc2c(c1O)C1OC(CO)C(O)C(O)C1OC2=O (stereo not given)	.	0%[18.4 µM]	4%	.
Cc1cnccc1CN(C)Cc1cn(C)nc1-c1ccc(Oc2ccccc2)cc1	-10%	-3%	-5%	-2%	LmPK confirm=-9%
Cc1ccc(S(=O)(=O)N2CCN(Cc3ccccc3C(F)(F)F)CC2)cc1	?	15%	-11%	-8%	LmPK confirm=4%
Oc1cccc(/C=N/Nc2nn3cnnc3c3ccccc23)c1	-7%	-9%	2%	14µM*
CN(Cc1cn(C)nc1-c1cccc(Cl)c1)CC1CCCCO1 (stereo not given)	1%	4%	-3%	8%	LmPK confirm=-2%
O=C1C=CC(=O)N1CCCCCCN1C(=O)C=CC1=O	-2%	8.9µM*	10µM*	?	LmPK confirm=?
CN(C)c1ccc(N=Nc2nc3ccccc3n2C)cc1	-10%	11µM*	14µM*	4µM*	LmPK confirm=3.7µM*
CC1(C)C(=O)N(CC(=O)Nc2ccc(Cl)cc2)c2ccccc21	.	.	5%	.
SMILES	Giardia FBPA inh	RE007 growth inh	Tb PYK inh	LmPK inh	others
CCOc1ccc(N(C)C(=O)C2CCN(S(=O)(=O)c3c(C)noc3/C=C/c3ccc(C)cc3)CC2)cc1	.	.	-11%	.
CC(C)=C1C2CCC1C1C(=O)N(c3ccc4c(c3)OCO4)C(=O)C21 (stereo not given)	-9%	.	-24%	-1%
COC1=CC(=O)C(O)=C/C1=C\C=C\c1ccccc1	22µM*	.	.	.
CC(C)CCC(CC(C)O)c1n[nH]c(=S)n1-c1ccccc1 (stereo not given)	-10%	28%	4.5µM*	10µM*
CCOc1ccc(/C=N/NC(=O)COc2ccccc2-c2ccccc2)cc1	0%	11%	2%	4%	LmPK confirm=1%
COc1cc(NC(=O)c2cc(Cl)c(OC)c(Cl)c2)ccc1NC(=O)c1cc2ccccc2o1	.	.	2%	.
COc1ccc(C(=O)c2ccc(O)cc2)c(O)c1O	22µM*	.	.	.
Cc1cc(N2CCN(C)CC2)nc2ccc(NC(=O)Nc3ccccc3Br)cc12	.	.	5%	.
